From PubChem BioAssay (Tox21)
Records with an inconclusive call do not appear. Unmarked numbers belong to inactive results. The source made the active and inactive calls. The call rests on the fitted dose curve.

Test: qHTS assay to identify small molecule antagonists of the estrogen receptor alpha (ER-alpha) signaling pathway using the BG1 cell line (AID 743080);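 further: BG1 cells stimulated with 17beta-estradiol alongside compound; nearly all actives have a fitted effect of over 25% in size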
Settings: BG1Luc4E2 ERE-luciferase antagonist mode, luminescence; series mostly up to 70.3 µM; activity change, negative = inhibition: at the top concentration
Description: National Center for Advancing Translational Sciences [NCATS]
NIH Chemical Genomics Center [NCGC]
U.S. Environmental Protection Agency [EPA]
National Institutes of Environmental Health Sciences [NIEHS]
National Toxicology Program [NTP]
U.S. Food and Drug Administration [FDA]
Estrogen receptor (ER), a nuclear hormone receptor, plays an important role in development, metabolic homeostasis and reproduction. Endocrine disrupting chemicals (EDCs) and their interactions with steroid hormone receptors like ER causes disruption of normal endocrine function. Therefore, it is important to understand the effect of environmental chemicals on the ER signaling pathway. To identify ER antagonists, BG1-Luc-4E2 cell line (provided by Dr. Michael Denison from University of California) has been used to screen the Tox21 10K compound library. BG1Luc4E2 cell line endogenously expresses full-length ER-alpha and is stably transfected with a plasmid containing four estrogen responsive elements (ERE) upstream of a luciferase reporter gene.
Tox21 Assay Protocol Summary:
BG1-Luc-4E2 cells were cultured in phenol red free assay medium containing 10% charcoal stripped FBS for 5 days before the assay was performed. The cells were dispensed at 4,000 cells/4 uL of assay medium per well into white wall/solid-bottom 1536-well plates using a Multidrop Combi (ThermoFisher Scientific, Waltham, MA) dispenser. The assay plates were incubated at a 37C and 5% CO2 for 24 h, and then 23 nL of compounds dissolved in DMSO, positive controls or DMSO only was transferred to the assay plate using a Pintool station (Kalypsys, San Diego, CA), followed by addition of 1 uL of 17beta-estradiol in assay medium using a Flying Reagent Dispenser (Aurora Discovery, San Diego, CA). After the plates were incubated at 37 C and 5% CO2 for 21.5 h, 1 uL of CellTiter-Fluor reagent (Promega, Madison, WI) of measuring cytotoxicity was added using Flying Reagent Dispenser (FRD) to each well. The assay plates were incubated at 37 C and 5% CO2 for additional 30 min and the fluorescence intensity was quantified by a ViewLux plate reader (PerkinElmer, Shelton, CT). For measuring luciferase reporter gene activity, 4 uL of ONE-Glo reagent (Promega) was added to each plate using an FRD and luminescence was quantified by a ViewLux plate reader after 30 min incubation at room temperature.
On the % scale 0 is the no-effect control and ±100 the full control effect; potency means the concentration at half of the fitted maximal effect.

Compound	activity change, negative = inhibition	Potency
Cc1cc(C)c(C)c(C)c1	4.1%	
Cc1ccc(NC(N)=O)cc1	-0.735% [at 95 µM]	
Cc1ccc(O)c([N+](=O)[O-])c1	-7.23% [at 95 µM]	
CC(=O)OC/C=C(/C)CCC=C(C)C	7.43%	
CC(CC(=O)Cl)CC(C)(C)C (stereo not given)	16.4% [at 95 µM]	
CC(C)(C)C(=O)CC(=O)C(C)(C)C	7.43% [at 95 µM]	
Cc1ccc(Br)cc1	1.14%	
CN1C(CCl)Nc2cc(Cl)c(S(N)(=O)=O)cc2S1(=O)=O (stereo not given)	-17.3%	
CCCCS	1.3% [at 95 µM]	
C[C@@H]1CC[C@@]2(OC1)O[C@H]1C[C@H]3[C@@H]4CC[C@H]5C[C@@H](O)CC[C@]5(C)[C@H]4CC(=O)[C@]3(C)[C@H]1[C@@H]2C	-2.63% [at 32.5 µM]	
Clc1cc(Cl)c(Cl)c(Cl)c1Cl	1.41%	
C[Si](C)(C)O[Si](O)(O)O	-1.47%	
O=C(O)CCCCCCCCCC(=O)O	-20.1%	
CN(C)CCc1c[nH]c2ccc(C[C@H]3COC(=O)N3)cc12	-19.7%	
CCCCNCC	-8.06%	
CCc1ccc(CC)cc1	2.3% [at 95 µM]	
CC(=O)Oc1ccc(C(C)=O)cc1	4.98% [at 95 µM]	
COCc1nnc(-c2ccc[n+]([O-])c2)n1-c1c(Cl)c(Cl)cc2[nH]c(=O)c(=O)[nH]c12	11.4%	
CCCCCCCCCCCCCCCCN(C)C	-1.23% [at 8.47 µM]	
O=C(O)/C=C(\CC(=O)O)C(=O)O	5.09%	

Compound	activity change, negative = inhibition	Potency
NS(=O)(=O)c1cc2c(cc1C(F)(F)F)NCNS2(=O)=O	5.82% [at 32.5 µM]	
COC(=O)/C=C(\C)CCC=C(C)C	-1.26%	
O=C(OOC(=O)c1ccccc1)c1ccccc1	14.6%	
NCC1CCC(C(=O)Oc2ccc(CCC(=O)O)cc2)CC1 (stereo not given)		26.6 µM (active)
CC(=O)Nc1ccc(OCCOCCOc2ccc(NC(C)=O)cc2)cc1	6.58%	
CC1(C)S[C@@H]2[C@H](NC(=O)Cc3ccccc3)C(=O)N2[C@H]1C(=O)O (tested in a mixture with another compound)	0.0181%	
CC(C)(O)c1ccc(C(C)(C)O)cc1	5.71%	
CC(C)(C)c1ccc(N)cc1	12.8%	
Cc1cc(C)c(N)c(Cl)c1	-1.74%	
COC(=O)C(c1ccccc1Cl)N1CCc2sccc2C1 (stereo not given)	-12.6%	
Cc1ccc(N)nc1	5.64%	
C/C=C(\C)C=O	2.59% [at 95 µM]	
CNC(C)=O	-1.17%	
O=C(O)Cc1c(Cl)ccc(Cl)c1Cl	3.35%	
CCCCCCCCCCCCCCBr	9.75% [at 95 µM]	
CC(C)(O)CCCC1=CCC(C=O)CC1 (stereo not given)	13.8% [at 95 µM]	
CCCCCCCCCCCBr	-0.58%	
C=COCCCCO	-2.02%	
CN(C)c1ccncc1	0.0074%	
CCO[Si](CC(C)C)(OCC)OCC	2.44%	
